Drawing on PubChem BioAssay (NCI), this text covers growth for 40 compounds.

The panel holds about 83,000 compounds, 20% with a hit somewhere; the sample as a whole holds those more often.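 Negative percent growth values reflect cell death: -40 means 40% of the cells present at the start died, and -100 means all died.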 Active and inactive are the calls of the source.

In this assay the test system is RPMI-8226 leukemia. Briefly: NCI-60 one-dose screen, 48 h (100 = growth as untreated, 0 = no growth, -100 = all killed). As to conditions: 10 µM unless noted. How it is done:
Growth inhibition of the RPMI-8226 human tumor cell line is measured as a screen for anti-cancer activity. Cells are grown in 96 well plates and exposed to the test compound for 48 hours. Compounds are tested at a single concentration, which is 10^-5 M for most compounds. The reported endpoint is percent growth (GI% or GIPRCNT), where numbers from 0 - 100% represent growth inhibition, and numbers from -100% - 0 represent cell death. For example, a value of 40 represents 60% growth inhibition. A value of 0 means no net growth occurred over the course of the experiment. A value of -40 indicates 40% of cells at the beginning of the experiment died by the end of the experiment. A value of -100 means all cells are dead at the end of the experiment.
NCI-60 Human Tumor Cell Lines Screen was performed using the standard one-dose NCI protocol, which is described in more detail at https://dtp.cancer.gov/discovery_development/nci-60/default.htm.
Compounds with GIPRCNT values below 10 were considered active. Activity score was based on GIPRCNT using the following formula: […]
Score is 0 for GIPRCNT values of 100 or above, 50 for GIPRCNT values of 0, and 100 for GIPRCNT values of -100.
For the compound `CCO/C=N/C1=C(C#N)C(c2ccc(F)cc2)c2sc3c(CC)cccc3c2O1` (stereo not given), the growth was 4.25% (active).
The result for `CC(C)(C)c1ccc(C(=O)Nc2nc3ccc(O)cc3s2)cc1` reads 22.1% (inactive); that for `COc1ccc([C@H]2c3[nH]c4ccccc4c3C[C@H]3C(=O)N(C4CCN(Cc5c(Cl)cccc5Cl)CC4)CC(=O)N23)c(OC)c1`, 89.9% (inactive); that for `CCNC(=O)N1CCc2cc(OC)c(OCCc3ccc(OC)nc3)cc2C1c1ccc(C)cc1C` (stereo not given), 9.18% (active).
As for `C=C=COc1cccc(/C(N)=N/C(N)=N/c2nc3ccccc3s2)c1`, the figure is 106% (inactive); as for `CC(=O)c1cc(C(=O)N2c3ccccc3Sc3ccccc32)n2ccc3ccccc3c12`, 50.3% (inactive).
As for `CC(C)C[C@@H]1N[C@@]2(C(=O)Nc3ccccc32)[C@@H](c2ccc(F)cc2)[C@@H]1C(=O)c1ccc(O)cc1`, the growth was 91.2% (inactive).
For `CCCCCc1ccc(S(=O)(=O)Nc2cc(-c3csc(NC(=O)CN4CCN(C)CC4)n3)ccc2OC)cc1`, the growth is -27% (active).
The result for `C=C(C)[C@@H]1CC[C@]2(COP(=O)(OCC)OCC)CC[C@]3(C)[C@H](CC[C@@H]4[C@@]5(C)CCCNC(C)(C)[C@@H]5CC[C@]43C)[C@@H]12` reads -46.6% (active); that for `N#Cc1cnc2ccc(-c3cnc4[nH]ncc4c3)cc2c1N1CCc2cc(F)c(Cl)cc21`, -1.79% (active).
For `NS(=O)(=O)c1ccc(Nc2nc(Nc3ccccc3)nc3nnc(SCC(=O)NC4CCCCC4)n23)cc1`, the growth is 105% (inactive).
On to `COc1cc2c(cc1OC)C(Sc1ccc(C)cc1)c1c(nc(N)c(C#N)c1N)O2` (stereo not given), for which the growth was -19.2% (active).
As to `CN1CCN(Cc2ccc(NC(=O)c3cncc(C#Cc4cnn5cccnc45)c3)cc2C(F)(F)F)CC1`, the growth is 6.03% (active).
Consider `CCCn1cnc2c(c1=N)C(c1ccc(F)cc1)c1sc3c(C)cccc3c1O2` (stereo not given), for which the growth is -13.5% (active).
As for `O=C(Nc1ccc2c(ccn2Cc2ccccn2)c1)c1ccnnc1`, the figure is 94.4% (inactive); as for `COc1ccc2[nH]cc(-c3csc4nc(-c5ccccc5)cn34)c2c1`, 5.78% (active); as for `C/C(=N\O)[C@H]1C[C@]23CC[C@]4(C)[C@H](CC[C@@H]5[C@@]6(C)CC/C(=N/O)C(C)(C)[C@@H]6CC[C@]54C)[C@H]2[C@H](C)C1(C)OC3`, 124% (inactive).
As for `N=c1c2cc(-c3ccccc3)oc2ncn1/N=C/c1ccc(Cl)cc1`, the figure is 80.9% (inactive); as for `COc1cc(/C=N/NC(=O)c2cn(C3CC3)c3c(OC)c(N4CC5CCCNC5C4)c(F)cc3c2=O)ccc1O` (stereo not given), -25% (active); as for `COc1ccc(Cn2cc3c(c2-c2cc(OC)c(OC)c(OC)c2)CCc2c(CN4CCCC4)noc2-3)cc1`, 21% (inactive).
The result for `Nc1nc(-c2cccc([N+](=O)[O-])c2)c(N=Nc2ccc([N+](=O)[O-])cc2Cl)s1` reads -6.23% (active); that for `CC/C(=C/c1c(O)cccc1OC)c1ccc2c(OC)cccc2[o+]1`, 109% (inactive).
Take `NS(=O)(=O)c1ccc(Nc2cc(-c3ccccc3)nc(SCC(=O)c3ccccc3)n2)cc1`: the growth was 93.7% (inactive).
The result for `COc1ccc(CCN2C(=O)CSC2=S)cc1` reads 33.3% (inactive).
As for `Cc1ccc(-c2nnc(SCc3ccc(O)c4ncccc34)o2)cc1`, the figure is 12.8% (inactive); as for `COc1cc(/C=C2\C(=O)Nc3ccccc32)ccc1OCc1ccc(Cl)cc1`, 97.5% (inactive); as for `O=C1CCCc2nc(Nc3ccc(S(=O)(=O)Nc4ccc([N+](=O)[O-])cc4)cc3)ncc21`, 100% (inactive).
The result for `CCOC(=O)c1c(N)c(C#N)cn1-c1cc(OC)c(OC)c(OC)c1` reads 104% (inactive).
As to `CC[C@]12C=CCN3CC[C@@]4(c5cc(NC(=O)COc6cc(O)c7c(=O)cc(-c8ccccc8)oc7c6)c(OC)cc5N(C)[C@H]4[C@@](O)(C(=O)OC)[C@@H]1OC(C)=O)[C@@H]32`, the growth was -31.6% (active).
On to `COc1ccc(NC(=O)CSc2nnc(-c3ccc4nc(-c5ccccc5)[nH]c4c3)o2)cc1`, for which the growth is 79.1% (inactive).
With `O=C(NCc1ncc[nH]1)c1ccc(-c2nc3ccc4[nH]ncc4c3c3c2CCCC3)cc1`, the growth was 45% (inactive).
The result for `Cc1ccc(-c2nnc(SCc3ccc(O)c4ncccc34)n2-c2ccccc2)cc1` reads 7.99% (active); that for `CN1CCN(Cc2ccc(NC(=O)c3cncc(C#Cc4cnc5ccc(NCCCO)nn45)c3)cc2C(F)(F)F)CC1`, -36.9% (active); that for `COc1ccc(/C(N)=N/C(N)=N/c2nc3ccccc3s2)cc1`, 43.6% (inactive).
On to `O=C(NCCn1ccnc1)c1ccc(-c2nc3ccc4[nH]ncc4c3c3c2CCCC3)cc1`, for which the growth was 77.6% (inactive).
As for `Nc1ncc(-c2ccc(NS(=O)(=O)c3ccc(Cl)c(Cl)c3)cc2)[nH]1`, the figure is 59.1% (inactive).
Regarding `N#Cc1c(NC(=O)c2cccc(C(F)(F)F)c2F)sc2c1CCC(=O)C2`, the growth is -24.6% (active).
As for `COc1cc(/C=C2\C(=O)Nc3ccccc32)ccc1OCc1ccc(F)cc1`, the figure is 107% (inactive).
The result for `O=S(=O)(NCCNc1nccc(-n2cnc3ccccc32)n1)c1ccc(Cl)cc1` reads 99.4% (inactive); that for `COc1cc(OC)c(/C=C/S(=O)(=O)Cc2ccc(OC)c(NC(=O)CCC(=O)NO)c2)c(OC)c1`, 16.9% (inactive).
